The results in this text go back to PubChem BioAssay AID1259400 (National Center for Advancing Translational Sciences (NCATS), 2018).

The structures appear in SMILES notation. “And” between values parts separate entries of the source, which are not always exact repeats. Equal values may be shown once. About 2,100 (0.6%) of roughly 350,000 compounds were called active. Inconclusive results (about 1%) are left out. This excerpt belongs to a sample that is enriched for actives. Values without a mark were called inactive.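 Rule for the calls: active = activity change of -60% or lower, but not beyond a set lower limit; inconclusive = change between -60% and -40%, or beyond the set limit; inactive = change above -40%.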
% is set by controls: 0 for no effect and ±100 for the full control effect.

The target of the test is Relaxin receptor 1 (Homo sapiens) (UniProt Q9HBX9). The test can be described thus: qHTS Assay for Antagonists of the Relaxin Receptor RXFP1. The note with it: HEK293-RXFP1, relaxin-stimulated cAMP HTRF, 30 min; at 57.5 µM; stronger effect = lower value. On the technique in general: qHTS replaces the single test concentration by a dilution series.
Relaxin receptor 1 (Homo sapiens), sequence (Q9HBX9 whole entry, looked up): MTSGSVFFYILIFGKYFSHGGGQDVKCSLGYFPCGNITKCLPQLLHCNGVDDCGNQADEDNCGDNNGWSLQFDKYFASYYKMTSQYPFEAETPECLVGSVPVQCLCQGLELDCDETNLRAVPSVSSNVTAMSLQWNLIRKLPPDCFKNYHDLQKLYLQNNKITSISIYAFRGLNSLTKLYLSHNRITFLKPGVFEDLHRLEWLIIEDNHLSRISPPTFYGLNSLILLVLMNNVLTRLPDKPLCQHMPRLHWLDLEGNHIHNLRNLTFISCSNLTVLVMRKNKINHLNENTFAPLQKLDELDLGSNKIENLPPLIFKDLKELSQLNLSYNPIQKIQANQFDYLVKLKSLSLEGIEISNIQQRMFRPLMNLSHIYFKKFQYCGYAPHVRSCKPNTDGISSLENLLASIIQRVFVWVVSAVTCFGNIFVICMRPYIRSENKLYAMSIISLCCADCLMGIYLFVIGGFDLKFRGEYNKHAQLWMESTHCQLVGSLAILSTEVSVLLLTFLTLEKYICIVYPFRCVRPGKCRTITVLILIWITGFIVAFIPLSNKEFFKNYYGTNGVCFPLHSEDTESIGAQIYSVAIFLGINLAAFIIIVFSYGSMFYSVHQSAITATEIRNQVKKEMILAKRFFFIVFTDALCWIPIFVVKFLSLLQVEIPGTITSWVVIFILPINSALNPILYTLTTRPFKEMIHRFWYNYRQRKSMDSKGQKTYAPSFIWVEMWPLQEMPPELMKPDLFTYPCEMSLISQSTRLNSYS
Consider `CCc1ccc(NC(=O)C2CCCN2S(=O)(=O)c2ccc3nc(-c4ccccc4)[nH]c3c2)cc1` (centres undefined), for which the activity change, negative = inhibition was -3.72%.

On to `O=C(CSc1ccc([N+](=O)[O-])cn1)Nc1ccc(N2CCOCC2)cc1`, for which the activity change, negative = inhibition was -66.8% (active).

Consider `CC(C)c1ccc(C2CC(=O)N3CN(C4CCCCC4)CSC3=C2C#N)cc1` (centres undefined), for which the activity change, negative = inhibition is -4.73%.

`CCC(CC)C(=O)N1CCN(c2cccc(C)c2C)CC1`: the activity change, negative = inhibition was -5.41%.

For `CCc1nc2ccc(C(=O)N3CCN(c4cccc(Cl)c4)CC3)cc2nc1CC`, the activity change, negative = inhibition was -23.6% and -19.3%.

With `COCC(C)NS(=O)(=O)c1ccc(N2CCCCS2(=O)=O)cc1` (centres undefined), the activity change, negative = inhibition was -3.31%.

For `COc1ccc(OC)c(CNC(=O)C2CCCN(c3nc4ccccc4o3)C2)c1` (centres undefined), the activity change, negative = inhibition is 24.2%.

Consider `CCOC(=O)c1ccc(NC(=O)c2nc(SCc3ccc(F)cc3)ncc2Cl)cc1`, for which the activity change, negative = inhibition is 3.57%.

Take `Cc1ccc(N=C2NC(=O)/C(=C/C=C/c3ccco3)S2)cc1C`: the activity change, negative = inhibition is -82.4% (active).

In the case of `COc1ccc(C(=O)NC2CCCc3c2cnn3-c2cccc(C)c2C)c(OC)n1` (centres undefined), the activity change, negative = inhibition was -116% (active).

For `CCOC(=O)c1cc(-c2ccccc2)n(-c2cccc(C(=O)Nc3cc(OC)cc(OC)c3)c2)c1C`, the activity change, negative = inhibition is -10.5%.

In the case of `Cc1c(C)n(Cc2ccc(Cl)cc2)c2ccc(C(=O)NCCc3ccc(S(N)(=O)=O)cc3)cc12`, the activity change, negative = inhibition is -10.3%.

For the compound `O=C(N/N=C/C=C/c1ccco1)c1cccs1`, the activity change, negative = inhibition is -79.6% (active).

Take `CCOc1ccc(-c2nc(N)ncc2-c2ccccc2OC)c(O)c1`: the activity change, negative = inhibition was -16%.

Consider `Cc1ccc(-n2ncc3c(NCCCn4ccnc4)ncnc32)cc1Cl`, for which the activity change, negative = inhibition was -9.38%.

Take `CN1CCc2ccccc2C1Cc1ccccc1NC(=O)c1sc2ccccc2c1Cl` (centres undefined): the activity change, negative = inhibition is 5.13%.

As for `O=[N+]([O-])c1c(NCCO)cc(Sc2nc3ccccc3s2)c2nonc12`, the activity change, negative = inhibition is -71% (active).

Consider `CC1=C(c2ccc(C)cc2)S(=O)(=O)NC1=NCCCN1CCN(c2cc(C)ccc2C)CC1`, for which the activity change, negative = inhibition was -13.1%.

For `O=C(Nc1ccccc1)c1nnsc1S(=O)(=O)c1ccc(Cl)cc1`, the activity change, negative = inhibition was -68.7% (active).

In the case of `CC(C)N=C1CCCC1C(=S)SSC(=S)C1CCCC1=NC(C)C` (centres undefined), the activity change, negative = inhibition is -72.7% (active).

Turning to `Fc1ccc(Nc2nc(SCc3ccccc3Cl)nc3ccccc23)cc1`, the activity change, negative = inhibition is -23.1%.

Regarding `CC(C)OCC(O)CN1CCN(C(c2ccccc2)c2ccccc2)CC1` (centres undefined), the activity change, negative = inhibition is -2.44%.

With `CCOc1ccc(S(=O)(=O)c2cn(Cc3ccccc3)c3ccc(OCC)cc3c2=O)cc1`, the activity change, negative = inhibition is -11.7%.

Regarding `COc1ccc(CNC(=O)CSCc2nc(-c3ccccc3F)oc2C)cc1`, the activity change, negative = inhibition is -25.8%.

Consider `Cc1ccc(NC(=O)CSc2nc3ccccc3c3nc(CCn4cncc4C)nn23)cc1F`, for which the activity change, negative = inhibition was -6.58%.

On to `Cc1ccccc1OCc1ccc(-c2nc(C#N)c(N3CCCCC3)o2)o1`, for which the activity change, negative = inhibition is -8.24%.

Regarding `CCCN1CCc2nc(N3CCN(C)CC3)ncc2C1`, the activity change, negative = inhibition was 3.24%.

With `CCOC(=O)c1cnc2c(C)cc(C)cc2c1Nc1ccc(N2CCOCC2)cc1`, the activity change, negative = inhibition was -5%.

In the case of `CCC(CC)NC(=O)/C=C/c1cccc([N+](=O)[O-])c1`, the activity change, negative = inhibition is 5.58%.

`CCN(CCCNC(=O)CSc1cc(=O)n(C)c2cc(Cl)ccc12)c1cccc(C)c1`: the activity change, negative = inhibition was 14%.

For the compound `O=C(Nc1nc(-c2ccco2)c(-c2ccco2)s1)c1ccco1`, the activity change, negative = inhibition is -61.6% (active).

Regarding `CC(Oc1ccc(Br)cc1)C(=O)NC1CCCCCC1` (centres undefined), the activity change, negative = inhibition is -9.73%.

On to `COc1cc(OC)c(NC(=O)N2CC3CCCN3c3ccccc32)cc1Cl` (centres undefined), for which the activity change, negative = inhibition was -23.5%.

Turning to `Cc1ccc(O)c(NC(=O)c2cc(-c3ccc(F)cc3)no2)c1`, the activity change, negative = inhibition was -3.02%.

For the compound `Cc1cccc(NC(=O)Nc2ccc3c(c2)OCO3)n1`, the activity change, negative = inhibition is 6.53%.

As for `Cc1cccc(NC(=O)Cn2cc(S(=O)(=O)Cc3ccccc3Cl)c3ccccc32)c1`, the activity change, negative = inhibition is -19.7%.

Regarding `O=C(Cn1cc(-c2nnnn2-c2ccc(Cl)cc2)c(=O)c2ccccc21)c1ccccc1`, the activity change, negative = inhibition is -98.5% (active).

In the case of `CCCCOc1ccc(CN2C(=O)C(=O)c3cc(Br)cc(C)c32)cc1OC`, the activity change, negative = inhibition was -71.4% (active).

As to `O=C(CSc1nc2c(c(=O)[nH]1)CN(Cc1ccc(F)cc1)CC2)Nc1ccccc1Cl`, the activity change, negative = inhibition is -5.69%.

For the compound `COc1ccc(CCNC(=O)c2ccc3c(c2)nc(C)n3-c2ccc(Br)cc2)cc1OC`, the activity change, negative = inhibition is -27.1%.

As for `Cc1cccc(-n2ncc(C(=O)N3CCN(c4ccc(Cl)cc4)CC3)c2C2CCN(C(=O)OC(C)(C)C)CC2)c1`, the activity change, negative = inhibition is -19.9%.

As for `COc1ccc(C)cc1N(C)C(=O)c1c(C)oc2ncnc(N3CCOCC3)c12`, the activity change, negative = inhibition is -0.158%.

On to `O=C(O)c1c(CNCc2cccc(F)c2)c2ccccc2n1Cc1ccccc1`, for which the activity change, negative = inhibition was -7.86%.

For `CCCC12CN3CC(CCC)(CN(C1)C3c1c[nH]c3ccc(OC)cc13)C2=O` (centres undefined), the activity change, negative = inhibition is -18.6%.

As for `O=C(COc1ccccc1Cl)Nc1ccc2nc(SCC(=O)N3CCCC3)sc2c1`, the activity change, negative = inhibition is 0.0142%.

With `CCS(=O)(=O)c1ncc(N(Cc2ccc(F)cc2)Cc2ccco2)c(C(=O)Nc2cc(C)ccc2C)n1`, the activity change, negative = inhibition was -11.8%.

Regarding `Oc1c(Cl)cc(Cl)c(Cl)c1Cc1c(O)c(Cl)cc(Cl)c1Cl`, the activity change, negative = inhibition is -62.6% (active).

Take `Cc1ccc(CNC(=O)CCC(=O)N2Cc3ccccc3Oc3ncccc32)cc1`: the activity change, negative = inhibition was 0.223%.

`CCOC(=O)c1c(NC(=O)CSc2nnc(CNc3ccc(C)cc3C)o2)sc(C)c1C`: the activity change, negative = inhibition is -10.8%.

As for `Cc1ccc(N(C(=O)c2snc(C(N)=O)c2N)C(C(=O)NCC2CCCO2)c2c[nH]c3ccccc23)cc1` (centres undefined), the activity change, negative = inhibition was -19%.

With `CC(=O)N/N=C(\C)c1ccc(Br)cc1Br`, the activity change, negative = inhibition was 3.93%.

On to `COc1ccc(S(=O)(=O)NCC(c2ccc(N(C)C)cc2)N2CCc3ccccc32)cc1OC` (centres undefined), for which the activity change, negative = inhibition was -3.43%.

For the compound `CCN1CCC2(CC1)N=C(c1ccc(F)cc1)C(=S)N2C(=O)c1ccc(C)cc1`, the activity change, negative = inhibition was 8.98%.

In the case of `CSc1ccccc1NC(=O)CCS(=O)(=O)c1nc(-c2cccs2)cc(C(F)(F)F)n1`, the activity change, negative = inhibition is 0.767%.
